# Screens (PubChem BioAssay)
# Pf growth 96h – P. falciparum growth inhibition at 96 hours; P. falciparum luciferase reporter growth, 96 h; Potency, µM (titrated, usually from 28.7 µM), for inactives: top-dose activity change, negative = inhibition, actives largely listed as inhibitors; 6.9% of 320,000 active; AID 504834; also: potency is read from the fitted curve at half-maximal effect
#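 Delayed-death screen, second-generation endpoint: infected erythrocytes, 2% hematocrit, 0.05% parasitemia final; 96 hours at 37 C, 5% CO2; luciferase detection reagent; luminescence decrease equals reduced growth.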
# Giardia FBPA inh – inhibitors of Giardia lamblia fructose-1,6-bisphosphate aldolase. A8B2U2. purified Giardia FBPA. Potency, µM (series often up to 59.6 µM), for inactives: at the top dose activity, negative = inhibition, actives largely listed as inhibitors. 0.71% of 290,000 active; also: potency is read from the fitted curve at half-maximal effect; nearly all actives have a fitted effect of over 55% in size
# Target sequence (A8B2U2 whole entry, looked up): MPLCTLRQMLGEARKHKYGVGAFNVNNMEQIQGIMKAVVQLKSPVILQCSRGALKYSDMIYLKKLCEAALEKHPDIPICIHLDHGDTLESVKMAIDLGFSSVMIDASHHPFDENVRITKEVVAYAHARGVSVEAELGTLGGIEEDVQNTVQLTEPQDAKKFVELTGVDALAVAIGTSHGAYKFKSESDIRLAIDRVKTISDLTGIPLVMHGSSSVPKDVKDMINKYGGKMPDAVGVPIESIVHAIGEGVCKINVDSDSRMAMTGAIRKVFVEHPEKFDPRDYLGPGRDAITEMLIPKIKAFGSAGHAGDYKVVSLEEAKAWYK
#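 Giardia FBPA (40 nM reagent) was preincubated 10 min at RT with compound (up to 57.5 uM final), then substrate plus GAPDH/TPI/NAD/arsenate coupling system with diaphorase/resazurin was added; resorufin fluorescence (525/598 nm) was read after 20 min.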
# Pf growth 48h – inhibits P. falciparum growth in the first generation, 48 h | P. falciparum luciferase growth in erythrocytes, 48 h | Potency, µM (highest dose often 28.7 µM), inactives show at the top dose activity change, negative = inhibition, usual class: inhibitors | 5.9% of 310,000 active; also: potency is read from the fitted curve at half-maximal effect
#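 Growth was read as firefly luciferase luminescence after a 48 h, 37 C, 5% CO2 exposure of compounds to reporter-bearing P. falciparum cultures (0.1% parasitemia, 2% hematocrit final) in Albumax-supplemented RPMI 1640.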
# Sm TGR inh – S. mansoni TGR enzyme inhibition. Q962Y6. purified TGR, DTNB reduction, TNB absorbance 405 nm. Potency, µM (top dose mostly 114 µM), for the others: at the top dose activity change, negative = inhibition, hits mostly inhibitors. 3% of 360,000 active. AID 485364; also: potency is read from the fitted curve at half-maximal effect; nearly all actives have a fitted effect of over 60% in size
#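 TGR 20 nM + NADPH 100 uM (dispensed conc.), cpd preinc 15 min RT; start with NADPH (500 uM addition) then DTNB (15 mM addition). Kinetic TNB absorbance, 405 nm filter. Four-parameter Hill fit across titration.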
# HCMV inh – blocks human cytomegalovirus replication. AID 1259415. HFF cells, HCMV-luciferase reporter, 72 h; hits give low values. activity change, negative = inhibition, % at 57.5 µM. 4.5% of 410,000 active; in the data active = activity change below about -60%; inconclusive = no clear call, values can overlap the other calls; inactive = above about -39%
#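 Two-dose cell screen: HFF monolayers treated with compounds and infected with luciferase-expressing HCMV at 1 PFU/cell, 72 h at 37C, then lysed for luciferase measurement.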
# Starred values were filed as active, the others as inactive; u = inconclusive; x = no result given; [ ] = another dose, or the depositor's remark. Most compounds without a hit are left out; they make up all but 14% or so of the library. Unless noted, calls follow the shape of the dose curve; as a rule, active = well fitted curve in the direction sought with a large enough effect; inconclusive = small, poorly fitted or top-dose-only effect, or another doubt; inactive = no such curve, though single readings can be large; an effect the other way counts as inactive or inconclusive. % is scaled to controls: 0 for no effect and ±100 for the full control effect.
SMILES,Pf growth 96h,Giardia FBPA inh,Pf growth 48h,Sm TGR inh,HCMV inh
CCOCCCN(Cc1ccco1)S(=O)(=O)c1csc(C(N)=O)c1,13µM*,2%,20%,0%,-36
Cc1sc2c(c1C)C(c1ccc(C(C)(C)C)cc1)=NCC(=O)N2CC(=O)Nc1nccs1,10µM*,-9%,u,-18%,4
COc1ncnc2c1oc1ccccc12,4.7µM*,1%,128%,8%,93
CCCCCc1ccc(OCCCC[n+]2cccc(C)c2)c(CCCCC)c1,-19%,-3%,-9%,2%,-102*
CN1C(=O)C(CC(=O)NCCc2ccccc2)N(NC(=O)c2ccc(Cl)cc2)C1=S (centres undefined),-15%,-5%,u,13%,-74*
CCOC(=O)c1sc(=S)n(-c2ccccc2OC)c1N,6.6µM*,-5%,-14%,3%,77
COc1cc(/C=C2\SC(=Nc3ccccc3OC)NC2=O)ccc1O,22%,5%,-16%,-2%,-12
C=CC[C@@H](CC(=O)N[C@H](CO)Cc1ccccc1)C(=O)N[C@H](COC(=O)[C@@H](CC=C)Cc1ccc(F)cc1)Cc1ccccc1,x,x,x,x,-13
CC(C)(C)NC(=O)C(c1ccc(F)cc1)N(Cc1ccco1)C(=O)Cn1nnc(-c2cccs2)n1 (centres undefined),u,5%,5.9µM*,-2%,42
O=C(N1CCCCC1)N1CCC[C@@H]1c1noc2ccccc12,x,x,x,x,-20
CS(=O)(=O)N1CCC[C@@]2(CCN(c3ccccc3)C2)C1,x,-20%,x,x,x
FC(F)(F)c1ccc(N2CCN(c3cc(-c4ccccc4)nc4ncnn34)CC2)nc1,-18%,1%,u,-4%,-98*
O=C(/C=C/c1ccccc1)Nc1ccc2c(c1)OCCO2,u,-28%,73%,4%[57.1 µM],16
COc1cccc(CC(=O)n2nc(N)c3cc4ccc(OC)cc4nc32)c1,72%,-1%,x,-23%,55
COc1cc(Cn2c3ccc(NC(=O)CCc4ccc(O)cc4)cc3c(=O)n2C)ccc1F,x,x,x,x,-9
Cc1c(Cl)cnn1CC(=O)NC1C(=O)N2C(C(=O)O)=C(CSc3nnnn3C)CSC12 (centres undefined),u,u,14%,16µM*,-26
CCOC(=O)/C=C/C(=O)OCC(=O)Nc1ccc(OC)c(Cl)c1,0%,2%,9%,18µM*,23
Oc1ccccc1N=Nc1nc(-c2ccccc2)c(-c2ccccc2)[nH]1,2.1µM*,u,x,-17%,-107*
O=C(CN1CCCC1)N1c2ccccc2Sc2ccc(Cl)cc21,6%,u,-16%,-15%,68
COc1ccc2c(c1OC)C(=O)OC2C1c2c(cc3c(c2OC)OCO3)CCN1C (centres undefined),13µM*,-2%,u,-6%,-3
CC(CCc1ccccc1)NC(=O)COC(=O)C(CCC(N)=O)NC(=O)c1ccc(F)cc1 (centres undefined),9%,x,6%,-4%,4
CCOc1ccc(NC(=O)NC(CC)Cn2nnc3ccccc3c2=O)cc1 (centres undefined),x,x,x,5%,3
COc1ccc(NC(=O)C2(C)Cc3c(-c4cccc(C(N)=O)c4)ccnc3O2)cn1 (centres undefined),x,x,x,x,20
CCN(Cc1ccccc1)C(c1ccc(Cl)cc1)c1nnnn1C(C)(C)C (centres undefined),134%,0%,u,14%,-97*
CC(=O)n1cc(CO)c2ccccc21,1%,14%,13%,-14%,15
SMILES,Pf growth 96h,Giardia FBPA inh,Pf growth 48h,Sm TGR inh,HCMV inh
O=C(O)CC/C=C\CC[C@H]1[C@@H](N2CCCCC2)[C@@H](O)C[C@@H]1OCc1ccc(-c2ccccc2)cc1,x,17%,x,x,x
O=c1cc(-c2ccc(O)cc2)oc2cc(OC3OC(CO)C(O)C(O)[C@H]3O[C@@H]3OC[C@@](O)(CO)C3O)cc(O)c12 (some centres undefined),x,-19%,x,x,x
COc1cccc2c1C(=O)c1c(O)c3c(c(O)c1C2=O)C[C@](O)(C(=O)CO)C[C@@H]3O[C@H]1C[C@H](N)[C@@H](O)[C@H](C)O1,-10%,x,-10%,x,x
CCOC(=O)c1ccccc1NC(=O)Cn1c(=O)n(CCCC(=O)NCc2ccc3c(c2)OCO3)c(=O)c2ccccc21,x,x,x,2%,-16
CCN(Cc1cc2ccccc2[nH]c1=O)S(=O)(=O)c1ccccc1,-23%,-2%,1%,5%,u
COc1ccc(NC(=O)Cn2cnc3c(nc4n3CCCCC4)c2=O)cc1Cl,x,x,x,-3%,11
CC(C)=CCN1CCN(Cc2ccc3nsnc3c2)CC1CCO (centres undefined),u,1%,-1%,12%,-30
Clc1ccc(-c2nnc3sc(-c4ccccn4)nn23)cc1,x,15%,26%,-17%,x
COc1ccccc1CCn1cnc(-c2ccccc2F)c1CC(C)C,x,x,x,x,-83*
O=C1CSC(c2ccccn2)N1c1ccc(C(F)(F)F)cc1 (centres undefined),u,-2%,2.9µM*,-5%,21
O=C(COc1ccccc1)NC(Cc1c[nH]c2ccccc12)C(=O)O (centres undefined),19%,4%,1%,-5%,20
CC(=NCc1ccco1)c1c(O)n(Cc2ccccc2)c(=O)[nH]c1=O,u,3%,-33%,35µM*,-19
Cc1ccc(-c2nnn(CC(=O)N(c3ccc(F)cc3)C(C(=O)NC3CCCC3)c3ccncc3)n2)o1 (centres undefined),u,9%,23%,-7%,38
CCC(=O)Nc1ccccc1,71%,8%,37%,-22%,1
CCCCC#CC1C=CC(Oc2ccc(C(=O)OC)cc2)C(COC(=O)OCC)O1 (centres undefined),x,0%[12.9 µM],x,x,x
COc1cccc(Nc2nc(-c3ccccc3)c3cc(C)ccc3n2)c1,x,x,x,14%,-36
CCCOc1ccc(N2C(=O)CC(SCCN)C2=O)cc1 (centres undefined),u,-19%,216%,35µM*,148
COc1ccc(C2CC(=O)N3CN(C4CCCCC4)CSC3=C2C#N)c(OC)c1 (centres undefined),x,x,x,3.2µM*,-7
Cc1cccc(NC(=S)NCc2cccn2C)c1,12µM*,-5%,x,-20%,11
O=C1NC[C@H](CCCCN2CCN(CCC3CCCCC3)C(=O)C2=O)N(CCC2CCCCC2)C1=O,x,x,x,x,-20
